Experimental data reported in PubChem BioAssay (EPA / NIEHS).
Activity calls are given as the source filed them. The calls were made as follows: active = hit-call score of the fitted dose curve at least 0.9, where 1 is the maximum; inactive = score below 0.9.

Assay: ATG_TGFb_CIS: Attagene CIS-FACTORIAL HepG2 Assay for human Transforming Growth Factor (TGF) (AID 2282967)
Details: HepG2 Attagene CIS TGFb reporter, mRNA transcription; actives raise or lower the signal
How it was run: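 HepG2 cells transiently transfected with cis-promoter-driven multiple reporter units measure endogenous TF activity; reporter mRNA quantified at 24 h by RT-PCR, FAM labeling, HpaI digestion and capillary electrophoresis. Bidirectional fit vs DMSO.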

| SMILES | outcome | AC50 |
| --- | --- | --- |
| CCc1ncc(C)[nH]1 | inactive | – |
| CCCCCCCC/C=C\CCCCCCCC(=O)OCC | inactive | – |
| CN1CCOCC1 | inactive | – |
| [Cl][Au]([Cl])[Cl] | inactive | – |
| CC=Cc1ccc(OC)c(OC)c1 | inactive | – |
| O=C(CC(=O)c1ccccc1)c1ccccc1 | inactive | – |
| C=CCCCCCCCCCC | inactive | – |
| CCCC1O[C@@H]2C[C@H]3[C@@H]4CCC5=CC(=O)C=C[C@]5(C)[C@H]4[C@@H](O)C[C@]3(C)[C@]2(C(=O)CO)O1 (stereo not given in full) | – | 9.41 µM (active) |
| O=c1c(O)c(-c2ccc(O)cc2)oc2cc(O)cc(O)c12 | inactive | – |
| C=C(C)[C@@H]1CC=C(C)C(=O)C1 | inactive | – |
| COC(=O)c1ccc(C)cc1C1=NC(C)(C(C)C)C(=O)N1 (stereo not given) (tested in a mixture with another compound) | inactive | – |
| C=COCCOCCOC=C | inactive | – |
| C=C1CC[C@H](O)C/C1=C/C=C1\CCC[C@]2(C)[C@@H]([C@H](C)/C=C/[C@H](C)C(C)C)CC[C@@H]12 | inactive | – |
| O=[N+]([O-])c1cccc(Cl)c1 | inactive | – |
| CN(C)C(=S)SC(=S)N(C)C | inactive | – |
| CCOc1ccc(N=Nc2ccc(C=Cc3ccc(N=Nc4ccc(OCC)cc4)cc3S(=O)(=O)O)c(S(=O)(=O)O)c2)cc1 | inactive | – |
| CC(Oc1cc(Cl)ccc1Cl)C(=O)O (stereo not given) | inactive | – |
| CC1(C)C2=CCCC(C)(C)[C@]23CC[C@H]1C3 | – | 100 µM (active) |

| SMILES | outcome | AC50 |
| --- | --- | --- |
| CCCCCC(C=O)=Cc1ccccc1 | inactive | – |
| CCCC(C)C(O)CC (stereo not given) | inactive | – |
| Cc1ccc(S(=O)(=O)Oc2ccc(N=Nc3ccc(-c4ccc(N=Nc5c(O)ccc6cc(S(=O)(=O)O)cc(S(=O)(=O)O)c56)c(C)c4)cc3C)cc2)cc1 | – | 40.6 µM (active) |
| CC(=O)C1(C)CC2=C(CCCC2(C)C)CC1C (stereo not given) | inactive | – |
| CCCCCCC(O)CCCCCCCCCCC(=O)O (stereo not given) | inactive | – |
| N#Cc1ccc(CC(=O)c2cccc(C(F)(F)F)c2)cc1 | inactive | – |
| Clc1ccc(C(c2ccccc2Cl)C(Cl)Cl)cc1 (stereo not given) | inactive | – |
| Cc1c(OCC(F)(F)F)ccnc1CS(=O)c1nc2ccccc2[nH]1 (stereo not given) | inactive | – |
| CC[N+](C)(CC)CC | inactive | – |
| Cc1cc(=O)oc2cc(N(C)C)ccc12 | inactive | – |
| CCCCCCCCc1ccc(S(=O)(=O)O)cc1 | inactive | – |
| CC(CN=Cc1ccccc1O)N=Cc1ccccc1O (stereo not given) | inactive | – |
| O=C(O)CCCCCCCCC(=O)O | inactive | – |
| N#Cc1cscn1 | inactive | – |
| CCCCCCCCC=CCCCCCCCC1=NCCN1CCO | – | 0.666 µM (active) |
| OCC(O)c1ccccc1 (stereo not given) | inactive | – |
| CCCCCCOCCOCCO | inactive | – |
